# Source: the supplement of paper PMC6411743
# ± gives the standard deviation of the averaged measurements. About 6,500 targets were measured; listed, in parts, are those with the largest changes and a random draw of the rest.
# Compound: Nc1ncnc2c1ncn2[C@@H]1O[C@H](COP(=O)(O)OP(=O)(O)OP(=O)(O)O)[C@@H](O)[C@H]1O [adenosine triphosphate]
# Experiment: NP40-soluble protein abundance relative to vehicle (solubility fold change) (ratio); higher = more soluble protein in presence of ATP
# How it was run: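 Values are fold changes against the detergent-processed vehicle, based on vsn-normalised intensities. Jurkat crude lysate was treated at eight concentrations from 0.1 to 10 mM (10 min at room temperature, then 3 min at 37 °C), solubilised with 0.8% NP40 and benzonase, ultracentrifuged and analysed by TMT-labelled LC-MS/MS over three independent experiments.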
# Sequence of UniProt Q14061 (Q14061 whole entry): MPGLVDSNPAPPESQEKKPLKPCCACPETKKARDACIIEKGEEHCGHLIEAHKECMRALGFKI
# Sequence of UniProt Q8TEQ8 (Q8TEQ8 whole entry): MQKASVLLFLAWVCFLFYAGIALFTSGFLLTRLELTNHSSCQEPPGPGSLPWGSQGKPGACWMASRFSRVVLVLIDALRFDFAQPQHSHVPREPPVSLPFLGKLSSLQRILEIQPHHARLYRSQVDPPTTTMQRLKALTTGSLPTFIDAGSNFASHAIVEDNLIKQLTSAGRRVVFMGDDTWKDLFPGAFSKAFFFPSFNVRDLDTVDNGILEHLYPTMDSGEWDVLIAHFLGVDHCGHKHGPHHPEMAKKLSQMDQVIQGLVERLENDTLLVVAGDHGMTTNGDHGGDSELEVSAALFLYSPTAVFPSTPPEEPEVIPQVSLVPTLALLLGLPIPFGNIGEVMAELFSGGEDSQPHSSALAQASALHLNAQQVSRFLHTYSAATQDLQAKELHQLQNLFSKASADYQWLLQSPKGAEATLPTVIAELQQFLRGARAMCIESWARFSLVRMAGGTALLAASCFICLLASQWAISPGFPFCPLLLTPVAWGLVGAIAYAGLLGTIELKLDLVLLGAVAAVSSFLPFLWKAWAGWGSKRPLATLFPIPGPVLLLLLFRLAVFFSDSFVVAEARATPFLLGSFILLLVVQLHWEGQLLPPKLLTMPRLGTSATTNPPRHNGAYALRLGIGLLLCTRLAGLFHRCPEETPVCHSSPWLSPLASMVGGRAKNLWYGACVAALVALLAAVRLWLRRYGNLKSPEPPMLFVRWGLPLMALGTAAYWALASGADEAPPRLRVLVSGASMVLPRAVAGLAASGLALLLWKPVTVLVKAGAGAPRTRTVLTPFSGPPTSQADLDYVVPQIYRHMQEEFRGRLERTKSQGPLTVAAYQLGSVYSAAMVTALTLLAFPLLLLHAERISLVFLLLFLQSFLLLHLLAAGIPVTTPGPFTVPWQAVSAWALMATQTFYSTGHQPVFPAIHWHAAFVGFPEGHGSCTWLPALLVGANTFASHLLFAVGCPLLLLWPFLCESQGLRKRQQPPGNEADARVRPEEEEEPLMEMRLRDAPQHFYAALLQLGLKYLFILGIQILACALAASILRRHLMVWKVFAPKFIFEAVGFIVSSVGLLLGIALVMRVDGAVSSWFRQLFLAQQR
# Sequence of UniProt Q5VTR2 (Q5VTR2 whole entry): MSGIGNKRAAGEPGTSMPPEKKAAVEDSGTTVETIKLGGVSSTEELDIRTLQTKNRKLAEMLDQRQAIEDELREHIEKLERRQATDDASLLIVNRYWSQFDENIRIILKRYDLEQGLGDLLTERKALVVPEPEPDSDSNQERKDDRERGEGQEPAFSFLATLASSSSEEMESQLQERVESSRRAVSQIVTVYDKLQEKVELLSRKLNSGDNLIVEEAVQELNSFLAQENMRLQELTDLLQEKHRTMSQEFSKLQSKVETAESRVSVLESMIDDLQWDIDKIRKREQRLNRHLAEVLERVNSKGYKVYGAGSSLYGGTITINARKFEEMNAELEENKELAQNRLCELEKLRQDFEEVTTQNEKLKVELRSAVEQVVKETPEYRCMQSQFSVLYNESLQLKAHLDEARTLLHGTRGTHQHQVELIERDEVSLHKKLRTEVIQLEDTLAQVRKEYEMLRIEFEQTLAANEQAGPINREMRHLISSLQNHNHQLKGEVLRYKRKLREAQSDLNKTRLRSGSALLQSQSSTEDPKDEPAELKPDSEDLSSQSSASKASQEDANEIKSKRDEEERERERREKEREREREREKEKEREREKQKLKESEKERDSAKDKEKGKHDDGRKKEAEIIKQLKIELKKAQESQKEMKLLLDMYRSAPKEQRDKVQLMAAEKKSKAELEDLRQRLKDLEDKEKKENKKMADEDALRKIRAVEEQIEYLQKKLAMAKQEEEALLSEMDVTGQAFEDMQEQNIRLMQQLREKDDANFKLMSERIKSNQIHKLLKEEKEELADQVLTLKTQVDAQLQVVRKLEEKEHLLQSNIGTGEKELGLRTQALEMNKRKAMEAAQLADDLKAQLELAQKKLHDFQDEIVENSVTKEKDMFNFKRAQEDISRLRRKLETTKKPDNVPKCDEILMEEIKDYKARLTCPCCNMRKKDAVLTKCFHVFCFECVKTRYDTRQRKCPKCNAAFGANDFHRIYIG
# Sequence of UniProt Q8NB78 (Q8NB78 whole entry): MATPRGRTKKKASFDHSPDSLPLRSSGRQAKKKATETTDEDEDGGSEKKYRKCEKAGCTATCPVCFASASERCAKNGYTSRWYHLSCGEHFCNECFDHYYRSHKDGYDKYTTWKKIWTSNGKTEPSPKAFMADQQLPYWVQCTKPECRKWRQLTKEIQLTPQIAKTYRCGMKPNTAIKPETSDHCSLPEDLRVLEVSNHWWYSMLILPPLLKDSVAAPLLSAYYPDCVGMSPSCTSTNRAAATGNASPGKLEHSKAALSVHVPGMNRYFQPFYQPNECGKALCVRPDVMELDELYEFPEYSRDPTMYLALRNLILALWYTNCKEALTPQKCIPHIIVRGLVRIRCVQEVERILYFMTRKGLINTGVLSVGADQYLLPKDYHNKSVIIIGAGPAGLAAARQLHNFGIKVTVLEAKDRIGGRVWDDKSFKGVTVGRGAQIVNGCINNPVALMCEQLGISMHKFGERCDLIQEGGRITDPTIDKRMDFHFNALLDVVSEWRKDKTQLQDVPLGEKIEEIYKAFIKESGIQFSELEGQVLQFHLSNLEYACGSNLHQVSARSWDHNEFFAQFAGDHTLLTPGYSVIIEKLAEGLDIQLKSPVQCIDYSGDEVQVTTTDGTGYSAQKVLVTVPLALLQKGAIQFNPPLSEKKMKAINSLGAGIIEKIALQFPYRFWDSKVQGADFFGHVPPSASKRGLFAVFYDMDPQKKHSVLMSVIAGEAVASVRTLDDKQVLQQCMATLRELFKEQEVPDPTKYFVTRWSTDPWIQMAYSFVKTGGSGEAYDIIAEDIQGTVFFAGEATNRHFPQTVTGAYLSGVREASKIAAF
# Sequence of UniProt Q7Z5G4 (Q7Z5G4 whole entry): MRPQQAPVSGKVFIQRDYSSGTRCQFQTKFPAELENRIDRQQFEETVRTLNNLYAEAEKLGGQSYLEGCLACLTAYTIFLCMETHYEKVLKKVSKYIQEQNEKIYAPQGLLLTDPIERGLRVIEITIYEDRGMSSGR
# Sequence of UniProt Q86W42 (Q86W42 whole entry): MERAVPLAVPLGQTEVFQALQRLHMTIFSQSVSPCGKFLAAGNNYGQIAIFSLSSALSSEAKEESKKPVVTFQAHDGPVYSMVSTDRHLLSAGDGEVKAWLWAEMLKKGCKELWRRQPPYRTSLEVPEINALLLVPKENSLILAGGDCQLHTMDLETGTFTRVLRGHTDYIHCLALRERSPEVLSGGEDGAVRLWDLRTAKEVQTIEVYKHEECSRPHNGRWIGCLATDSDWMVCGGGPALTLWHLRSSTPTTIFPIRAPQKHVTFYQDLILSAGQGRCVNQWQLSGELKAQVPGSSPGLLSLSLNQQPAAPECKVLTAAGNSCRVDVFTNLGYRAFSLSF
# Sequence of UniProt Q15393 (Q15393 whole entry): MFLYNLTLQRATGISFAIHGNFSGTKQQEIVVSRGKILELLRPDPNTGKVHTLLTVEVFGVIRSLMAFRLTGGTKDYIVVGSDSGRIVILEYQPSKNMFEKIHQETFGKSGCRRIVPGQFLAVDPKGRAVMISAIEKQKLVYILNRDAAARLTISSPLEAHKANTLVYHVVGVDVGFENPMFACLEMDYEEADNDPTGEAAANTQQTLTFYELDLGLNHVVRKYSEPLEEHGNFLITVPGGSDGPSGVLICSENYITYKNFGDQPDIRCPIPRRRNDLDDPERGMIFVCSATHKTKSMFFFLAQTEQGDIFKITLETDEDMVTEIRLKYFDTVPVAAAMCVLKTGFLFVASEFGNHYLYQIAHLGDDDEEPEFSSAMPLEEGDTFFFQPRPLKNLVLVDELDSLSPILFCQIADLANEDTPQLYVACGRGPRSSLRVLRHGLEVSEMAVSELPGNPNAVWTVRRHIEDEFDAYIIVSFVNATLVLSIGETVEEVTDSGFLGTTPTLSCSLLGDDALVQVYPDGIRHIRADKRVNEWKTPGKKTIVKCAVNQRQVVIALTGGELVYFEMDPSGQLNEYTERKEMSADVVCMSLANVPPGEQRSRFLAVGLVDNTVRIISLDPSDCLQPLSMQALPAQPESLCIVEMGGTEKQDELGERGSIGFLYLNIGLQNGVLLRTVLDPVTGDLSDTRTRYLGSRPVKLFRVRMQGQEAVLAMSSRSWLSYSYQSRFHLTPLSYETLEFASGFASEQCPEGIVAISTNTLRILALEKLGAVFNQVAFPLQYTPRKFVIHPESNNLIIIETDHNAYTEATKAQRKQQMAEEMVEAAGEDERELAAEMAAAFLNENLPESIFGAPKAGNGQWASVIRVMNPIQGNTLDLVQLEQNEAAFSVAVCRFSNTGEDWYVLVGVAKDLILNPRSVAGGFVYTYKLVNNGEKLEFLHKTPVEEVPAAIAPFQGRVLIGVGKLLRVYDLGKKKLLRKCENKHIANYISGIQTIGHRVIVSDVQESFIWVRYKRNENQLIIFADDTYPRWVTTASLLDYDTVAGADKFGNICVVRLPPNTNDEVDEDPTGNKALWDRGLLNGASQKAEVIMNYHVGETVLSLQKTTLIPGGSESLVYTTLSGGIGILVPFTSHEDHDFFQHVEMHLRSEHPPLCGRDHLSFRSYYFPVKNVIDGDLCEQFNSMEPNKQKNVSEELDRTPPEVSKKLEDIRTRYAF
# Sequence of UniProt Q5T280 (Q5T280 whole entry): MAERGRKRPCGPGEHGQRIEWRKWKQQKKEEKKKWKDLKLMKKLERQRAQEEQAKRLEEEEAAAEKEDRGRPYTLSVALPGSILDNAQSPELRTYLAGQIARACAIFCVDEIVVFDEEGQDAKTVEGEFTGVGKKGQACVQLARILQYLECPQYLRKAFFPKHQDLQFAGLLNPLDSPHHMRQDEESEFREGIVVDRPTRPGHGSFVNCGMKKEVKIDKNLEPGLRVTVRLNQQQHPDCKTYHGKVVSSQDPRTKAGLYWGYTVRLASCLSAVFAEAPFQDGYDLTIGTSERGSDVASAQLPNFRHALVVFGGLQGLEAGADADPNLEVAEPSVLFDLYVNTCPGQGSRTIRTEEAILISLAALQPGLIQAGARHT
Target,NP40-soluble protein abundance (concentration: 1mM),NP40-soluble protein abundance (concentration: 2mM),NP40-soluble protein abundance (concentration: 4mM),NP40-soluble protein abundance (concentration: 6mM),NP40-soluble protein abundance (concentration: 8mM),NP40-soluble protein abundance (concentration: 10mM)
UniProt Q8TEB1|Q8TEB1-2,0.948 ± 0.093,0.977 ± 0.06,0.961 ± 0.079,0.956 ± 0.054,0.942 ± 0.066,0.918 ± 0.078
UniProt Q5T280,1.03 ± 0.085,1.08 ± 0.077,1.23 ± 0.12,1.47 ± 0.17,1.52 ± 0.21,1.83 ± 0.22
PDCD11 (UniProt Q14690),1.09 ± 0.092,1.14 ± 0.056,1.29 ± 0.062,1.5 ± 0.13,1.75 ± 0.073,2.06 ± 0.15
UniProt Q7Z2T5,1.09 ± 0.05,1.16 ± 0.051,1.27 ± 0.013,1.39 ± 0.023,1.55 ± 0.018,1.69 ± 0.051
UniProt Q5JUR7,1 ± 0.077,1.07 ± 0.12,1.04 ± 0.029,1.02 ± 0.13,1.05 ± 0.087,1.06 ± 0.062
COX17 (UniProt Q14061),0.938 ± 0.1,0.895 ± 0.074,0.92 ± 0.1,0.963 ± 0.033,0.859 ± 0.056,0.847 ± 0.023
UniProt Q8NCA5|Q8NCA5-2,1.01 ± 0.056,1.14 ± 0.15,1.18 ± 0.12,1.26 ± 0.14,1.41 ± 0.14,1.64 ± 0.23
UniProt Q8N684|Q8N684-2|Q8N684-3,1.51 ± 0.076,1.61 ± 0.016,1.75 ± 0.065,1.81 ± 0.081,1.82 ± 0.055,1.83 ± 0.032
UniProt Q8IWZ8,1.03 ± 0.036,1.05 ± 0.037,1.08 ± 0.034,1.11 ± 0.068,1.11 ± 0.051,1.09 ± 0.037
UniProt Q8WUY8|M0R1E3,1.02 ± 0.085,1.049 ± 0.0036,1.13 ± 0.032,0.966 ± 0.052,1.03 ± 0.067,1.08 ± 0.013
UniProt Q13243,1.5 ± 0.12,1.63 ± 0.088,1.76 ± 0.12,1.95 ± 0.11,1.92 ± 0.13,1.98 ± 0.07
UniProt Q86UT6|Q86UT6-2,1.03 ± 0.027,1.081 ± 0.0018,0.99 ± 0.06,1.01 ± 0.18,1.02 ± 0.14,1.03 ± 0.12
UniProt Q14289|Q14289-2|H0YB74,1.03 ± 0.04,1.04 ± 0.042,1.02 ± 0.04,0.981 ± 0.06,1.01 ± 0.04,1 ± 0.064
UniProt Q8TED0|H0Y8P4|Q8TED0-3,1.18 ± 0.18,1.22 ± 0.11,1.32 ± 0.18,1.43 ± 0.28,1.5 ± 0.24,1.77 ± 0.41
UniProt Q641Q2|F8W7U3|Q641Q2-2,0.968 ± 0.057,0.9815 ± 0.0096,0.938 ± 0.033,0.94 ± 0.094,0.895 ± 0.05,0.896 ± 0.047
UniProt Q7Z5G4|Q7Z5G4-3,0.928 ± 0.02,0.914 ± 0.015,0.902 ± 0.019,0.885 ± 0.046,0.878 ± 0.014,0.897 ± 0.032
UniProt Q86W42|Q86W42-2,1.59 ± 0.18,1.69 ± 0.05,2 ± 0.087,2.16 ± 0.071,2.47 ± 0.094,2.55 ± 0.19
BNIP1 (UniProt Q12981),0.986 ± 0.051,0.983 ± 0.05,0.98 ± 0.07,1 ± 0.012,0.971 ± 0.049,0.932 ± 0.053
EFTUD2 (UniProt Q15029),1.12 ± 0.04,1.16 ± 0.047,1.21 ± 0.047,1.26 ± 0.075,1.41 ± 0.056,1.42 ± 0.12
UniProt Q12872|Q12872-2,1.24 ± 0.083,1.33 ± 0.049,1.5 ± 0.049,1.77 ± 0.068,1.77 ± 0.066,1.93 ± 0.075
CIRBP (UniProt Q14011),0.999 ± 0.062,1.02 ± 0.029,1.04 ± 0.033,1.1 ± 0.061,1.09 ± 0.051,1.1 ± 0.025
UniProt Q13137|Q13137-3|Q13137-4|Q13137-5|H0YBP4,0.962 ± 0.033,0.968 ± 0.032,0.9319 ± 0.0066,0.986 ± 0.03,0.941 ± 0.012,0.948 ± 0.026
UniProt Q86UY6,1.39 ± 0.18,1.46 ± 0.14,1.56 ± 0.21,1.66 ± 0.26,1.69 ± 0.21,1.69 ± 0.15
TRIM14 (UniProt Q14142),1.08 ± 0.044,1.05 ± 0.037,1.13 ± 0.088,1.1 ± 0.083,1.17 ± 0.067,1.27 ± 0.2
DCUN1D3 (UniProt Q8IWE4),0.923 ± 0.038,0.949 ± 0.049,0.998 ± 0.035,0.92 ± 0.034,0.931 ± 0.039,0.866 ± 0.11

Target,NP40-soluble protein abundance (concentration: 1mM),NP40-soluble protein abundance (concentration: 2mM),NP40-soluble protein abundance (concentration: 4mM),NP40-soluble protein abundance (concentration: 6mM),NP40-soluble protein abundance (concentration: 8mM),NP40-soluble protein abundance (concentration: 10mM)
UniProt Q32P28|Q32P28-3|Q32P28-4,1.13 ± 0.023,1.15 ± 0.025,1.2 ± 0.077,1.19 ± 0.043,1.22 ± 0.051,1.198 ± 0.0094
UniProt Q13761|Q13761-2,1.07 ± 0.2,1.18 ± 0.35,1.18 ± 0.3,1.19 ± 0.31,1.13 ± 0.23,1.18 ± 0.13
DDX60 (UniProt Q8IY21),1.2 ± 0.078,1.27 ± 0.093,1.66 ± 0.11,1.73 ± 0.15,1.9 ± 0.16,1.95 ± 0.11
UniProt Q8TDY2|Q8TDY2-2,1.04 ± 0.056,1.02 ± 0.044,1.03 ± 0.038,1.04 ± 0.042,1.01 ± 0.041,1.04 ± 0.038
UniProt Q4FZB7,0.985 ± 0.15,1.1 ± 0.23,1.07 ± 0.11,1.01 ± 0.16,1.01 ± 0.029,0.983 ± 0.065
SF3B3 (UniProt Q15393),1.12 ± 0.072,1.11 ± 0.052,1.15 ± 0.072,1.1 ± 0.032,1.188 ± 0.0092,1.19 ± 0.037
PIGO (UniProt Q8TEQ8),0.991 ± 0.035,1 ± 0.062,0.996 ± 0.02,0.979 ± 0.073,0.983 ± 0.051,1.01 ± 0.039
UniProt Q4G0J3|Q4G0J3-3,1.17 ± 0.046,1.22 ± 0.047,1.36 ± 0.021,1.507 ± 0.0071,1.56 ± 0.049,1.71 ± 0.018
UniProt Q13409|Q13409-2|Q13409-3|Q13409-7|Q13409-5,0.957 ± 0.063,0.957 ± 0.037,0.953 ± 0.059,0.994 ± 0.18,0.975 ± 0.089,0.973 ± 0.074
UniProt Q6Y7W6|Q6Y7W6-4|Q6Y7W6-5,1.05 ± 0.076,1.08 ± 0.05,1.1 ± 0.051,1.18 ± 0.068,1.12 ± 0.029,1.16 ± 0.045
YRDC (UniProt Q86U90),0.928 ± 0.045,0.959 ± 0.05,0.93 ± 0.028,0.885 ± 0.043,0.896 ± 0.01,0.932 ± 0.017
CUL4A (UniProt Q13619),0.99 ± 0.13,0.955 ± 0.08,0.918 ± 0.08,0.89 ± 0.098,0.963 ± 0.047,0.94 ± 0.047
ZDHHC17 (UniProt Q8IUH5),1.08 ± 0.056,0.997 ± 0.021,1.11 ± 0.082,1.02 ± 0.058,1.09 ± 0.063,1.08 ± 0.033
UniProt Q15397,1.28 ± 0.054,1.39 ± 0.058,1.53 ± 0.073,1.6 ± 0.13,1.7 ± 0.042,1.96 ± 0.12
RNF20 (UniProt Q5VTR2),0.962 ± 0.05,0.961 ± 0.02,0.935 ± 0.024,0.997 ± 0.041,0.935 ± 0.019,0.933 ± 0.017
UniProt Q08170,1.58 ± 0.12,1.68 ± 0.08,1.66 ± 0.095,1.81 ± 0.058,1.68 ± 0.052,1.64 ± 0.073
UniProt Q86U06|Q86U06-2|Q86U06-4|Q86U06-5|G3XAP0,1.5 ± 0.41,1.53 ± 0.31,1.48 ± 0.33,1.76 ± 0.46,1.56 ± 0.41,1.46 ± 0.49
UniProt Q53GS7|Q53GS7-2,1.18 ± 0.079,1.19 ± 0.12,1.39 ± 0.24,1.54 ± 0.24,1.52 ± 0.2,1.71 ± 0.23
UniProt Q8NC60,0.967 ± 0.17,0.876 ± 0.13,0.889 ± 0.13,0.876 ± 0.2,0.945 ± 0.15,0.942 ± 0.14
UniProt Q8NB78,1.11 ± 0.064,1.09 ± 0.025,1.11 ± 0.08,0.998 ± 0.08,1.11 ± 0.035,1.09 ± 0.025
UniProt Q70Z53,0.931 ± 0.015,0.927 ± 0.028,0.919 ± 0.011,0.922 ± 0.066,0.933 ± 0.058,0.936 ± 0.013
UniProt Q10567|Q10567-2|Q10567-3,0.9721 ± 0.0088,0.973 ± 0.015,0.922 ± 0.022,0.964 ± 0.013,0.951 ± 0.0014,0.934 ± 0.024
ZNF579 (UniProt Q8NAF0),0.954 ± 0.03,1.06 ± 0.12,0.945 ± 0.016,0.936 ± 0.073,0.901 ± 0.045,0.887 ± 0.1
LYPLAL1 (UniProt Q5VWZ2),0.942 ± 0.077,0.936 ± 0.066,0.892 ± 0.048,0.879 ± 0.12,0.883 ± 0.03,0.904 ± 0.057
